In PubChem BioAssay one finds z-score and composite z-score data, which are given here for four molecules.

Assay [1] is described as follows: optical density shifts of acrAB sulA E. coli – strain DRC41, OD650, 48 h, E. coli filamentation inducer project, primary screen (AID 1152).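 Note: E. coli MC1000 strain DRC41 lacking acrAB efflux pump and sulA.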 As to conditions: higher = more signal, called active from +8 up or from −8 down.
The nature of assay [2]: probe aLefty1 binding on compound microarray – biochemical, small-molecule microarray, 635/667 nm fluorescence, primary screen (AID 1153).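 Note: score merges spot fluorescence with signal-to-noise ratio from the scanned slide images.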 As to conditions: higher = more signal.
A short description of assay [3]: plasmodial surface anion channel blockers, osmotic lysis – cell-based, P. falciparum Indochina, OD700, 1 h, primary screen (AID 1154). Particulars: P. falciparum Indochina infected RBC osmotic lysis, higher = more signal, called active from +8 up or from −8 down.
A short description of assay [4]: plasmodial surface anion channel blockers, osmotic lysis – cell-based, P. falciparum Indochina, OD700, 2 h, primary screen (AID 1155).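 Note: lysis reports solute entry through the parasite surface anion channel PSAC.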 As to conditions: P. falciparum Indochina infected erythrocytes, higher = more signal, called active from +8 up or from −8 down.
Assay [5] in a line: changes in parasitized red cell lysis, either direction – P. falciparum Indochina, OD700, 3 h, PSAC antagonist project, primary screen (AID 1156). As to conditions: P. falciparum-infected erythrocytes, osmotic lysis, higher = more signal, called active from +8 up or from −8 down.
A short description of assay [6]: plasmodial surface anion channel blockers, osmotic lysis – cell-based, P. falciparum Indochina, OD700, 18 h, primary screen (AID 1157). As to conditions: P. falciparum Indochina infected erythrocytes, osmotic lysis OD700, 18 h; higher = more signal, called active from +8 up or from −8 down.
Assay [7] in a line: S6 kinase pathway phospho-S6 level changes – cell-based, A549, cytoblot, luminescence, serum-stimulated, primary screen (AID 1158).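 Note: serum-stimulated A549 lung adenocarcinoma cells; signal is phosphorylated S6 detected by cytoblot immunostaining with HRP secondary.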 Particulars: 5 h, higher = more signal.
Assay [8] concerns the target NADPH oxidase 2 (Homo sapiens) (UniProt P04839). Kind of assay: compounds shifting NOX2 Amplex Red fluorescence – cell-based, HEK293-NOX2, PMA-stimulated, NOX inhibitor project, primary screen (AID 1159). Note: test concentration not given here. As to conditions: 45 min, higher = more signal, called active from +8 up or from −8 down.
Assay [9] has as its target NADPH oxidase 4 (Homo sapiens) (UniProt Q9NPH5). Description: compounds shifting NOX4 Amplex Red fluorescence – cell-based, HEK293-NOX4, tetracycline-induced, NOX inhibitor project, primary screen (AID 1160). Particulars: HEK293-NOX4, Amplex Red H2O2 fluorescence, 45 min; higher = more signal, called active from +8 up or from −8 down.
Assay [10] deals with NADPH oxidase 5 (Homo sapiens) (UniProt Q96PH1). Description: compounds shifting NOX5 Amplex Red fluorescence – cell-based, HEK293-NOX5, NOX inhibitor project, primary screen (AID 1161). Particulars: HEK293-NOX5, ionomycin, 45 min, higher = more signal.
NADPH oxidase 5 (Homo sapiens), sequence (Q96PH1 whole entry, looked up): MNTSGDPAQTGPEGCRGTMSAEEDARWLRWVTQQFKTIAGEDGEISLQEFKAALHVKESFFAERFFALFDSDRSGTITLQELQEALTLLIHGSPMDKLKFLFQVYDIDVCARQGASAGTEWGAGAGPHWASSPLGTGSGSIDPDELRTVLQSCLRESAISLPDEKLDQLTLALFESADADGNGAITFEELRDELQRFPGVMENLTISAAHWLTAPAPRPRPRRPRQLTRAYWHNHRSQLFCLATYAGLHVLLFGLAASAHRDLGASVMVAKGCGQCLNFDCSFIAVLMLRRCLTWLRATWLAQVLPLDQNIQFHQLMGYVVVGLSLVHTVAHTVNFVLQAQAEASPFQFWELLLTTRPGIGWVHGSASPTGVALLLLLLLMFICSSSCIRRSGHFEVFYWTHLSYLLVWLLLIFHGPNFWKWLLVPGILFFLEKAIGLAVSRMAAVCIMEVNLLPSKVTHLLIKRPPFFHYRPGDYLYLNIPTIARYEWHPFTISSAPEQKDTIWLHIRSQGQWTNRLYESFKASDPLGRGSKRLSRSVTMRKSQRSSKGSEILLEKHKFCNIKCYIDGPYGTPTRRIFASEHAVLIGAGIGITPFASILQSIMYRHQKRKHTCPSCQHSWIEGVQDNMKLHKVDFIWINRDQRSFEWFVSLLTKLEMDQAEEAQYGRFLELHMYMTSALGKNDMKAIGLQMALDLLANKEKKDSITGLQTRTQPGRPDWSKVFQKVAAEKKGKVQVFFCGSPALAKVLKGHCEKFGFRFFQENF
A short description of assay [11]: compound effects on lung adenocarcinoma cell viability – A549, calcein-AM fluorescence, 48 h, basal, profiling panel (AID 1162). Note: test concentration not given here. As to conditions: higher = more signal.
A short description of assay [12]: compound effects on differentiated 3T3-L1 adipocyte viability – cell-based, 3T3-L1 adipocytes, calcein-AM fluorescence, 48 h, basal, profiling panel (AID 1163). Note: test concentration not given here. Particulars: 3T3-L1 adipocytes viability, higher = more signal.
Assay [13] can be described thus: compound effects on hepatocellular carcinoma cell viability – HepG2, calcein-AM fluorescence, 48 h, basal, profiling panel (AID 1164). Note: test concentration not given here. As to conditions: higher = more signal.
Assay [14] is described as follows: compound effects on multiple myeloma cell viability – MM1S, calcein-AM fluorescence, 48 h, basal, profiling panel (AID 1165).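 Note: viability of MM1S multiple myeloma cells under basal unstimulated conditions; test concentration not given here.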 Particulars: higher = more signal.
The nature of assay [15]: calcein-AM signal in unstimulated myeloma cells – cell-based, calcein-AM fluorescence, 48 h, PK04 Diversity Set, profiling panel (AID 1166).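 Note: cells grown under basal conditions without added stimulus; test concentration not given here.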 Particulars: RPMI8226 myeloma viability, higher = more signal.
The nature of assay [16]: JC-1 mitochondrial signal, unstimulated HepG2 cells – cell-based, JC-1 fluorescence, 24 h, 100 nL compound, profiling panel (AID 1167). Note: test concentration not given here. As to conditions: HepG2 mitochondrial potential, higher = more signal.
Assay [17] can be described thus: JC-1 mitochondrial signal, unstimulated adipocytes – cell-based, JC-1 fluorescence, 3T3-L1 adipocytes, 24 h, 100 nL compound, profiling panel (AID 1168). Note: test concentration not given here. Particulars: JC-1 mitochondrial fluorescence, higher = more signal, called active from +8 up or from −8 down.
Assay [18] in a line: JC-1 mitochondrial signal, unstimulated myeloma cells – cell-based, JC-1 fluorescence, RPMI8226, 24 h, 100 nL compound, profiling panel (AID 1169). Note: test concentration not given here. Particulars: JC-1 mitochondrial potential fluorescence, higher = more signal.
A short description of assay [19]: JC-1 mitochondrial signal, unstimulated MM1S myeloma – cell-based, JC-1 fluorescence, 24 h, 100 nL compound, profiling panel (AID 1170). Note: test concentration not given here. As to conditions: MM1S mitochondrial potential, higher = more signal.
A short description of assay [20]: resazurin metabolic signal in A549 cells – cell-based, resazurin fluorescence, 24 h, PK04 Diversity Set, profiling panel (AID 1171). Note: test concentration not given here. As to conditions: A549 viability, higher = more signal, called active from +8 up or from −8 down. On the technique in general: Resazurin is reduced to fluorescent resorufin, in cell work by metabolically active cells.

Each structure is given as a SMILES string. Activity calls are given as the source filed them.

NADPH oxidase 4 (Homo sapiens), sequence (Q9NPH5 whole entry, looked up): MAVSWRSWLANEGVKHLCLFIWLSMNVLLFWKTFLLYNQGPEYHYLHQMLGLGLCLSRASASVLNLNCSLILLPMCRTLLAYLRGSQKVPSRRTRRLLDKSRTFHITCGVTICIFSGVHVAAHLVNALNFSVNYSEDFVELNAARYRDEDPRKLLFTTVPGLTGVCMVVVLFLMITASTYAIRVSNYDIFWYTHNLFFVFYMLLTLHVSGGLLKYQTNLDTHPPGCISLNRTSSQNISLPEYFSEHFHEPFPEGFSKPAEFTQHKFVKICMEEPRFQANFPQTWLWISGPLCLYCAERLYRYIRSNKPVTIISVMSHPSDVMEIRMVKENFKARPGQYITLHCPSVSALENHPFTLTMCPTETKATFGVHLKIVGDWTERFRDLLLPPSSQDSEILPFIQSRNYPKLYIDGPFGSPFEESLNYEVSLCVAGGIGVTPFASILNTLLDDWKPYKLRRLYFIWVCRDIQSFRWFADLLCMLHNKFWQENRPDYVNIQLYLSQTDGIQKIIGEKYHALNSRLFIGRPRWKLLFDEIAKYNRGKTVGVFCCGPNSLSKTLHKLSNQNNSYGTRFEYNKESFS
NADPH oxidase 2 (Homo sapiens), sequence (P04839 whole entry, looked up): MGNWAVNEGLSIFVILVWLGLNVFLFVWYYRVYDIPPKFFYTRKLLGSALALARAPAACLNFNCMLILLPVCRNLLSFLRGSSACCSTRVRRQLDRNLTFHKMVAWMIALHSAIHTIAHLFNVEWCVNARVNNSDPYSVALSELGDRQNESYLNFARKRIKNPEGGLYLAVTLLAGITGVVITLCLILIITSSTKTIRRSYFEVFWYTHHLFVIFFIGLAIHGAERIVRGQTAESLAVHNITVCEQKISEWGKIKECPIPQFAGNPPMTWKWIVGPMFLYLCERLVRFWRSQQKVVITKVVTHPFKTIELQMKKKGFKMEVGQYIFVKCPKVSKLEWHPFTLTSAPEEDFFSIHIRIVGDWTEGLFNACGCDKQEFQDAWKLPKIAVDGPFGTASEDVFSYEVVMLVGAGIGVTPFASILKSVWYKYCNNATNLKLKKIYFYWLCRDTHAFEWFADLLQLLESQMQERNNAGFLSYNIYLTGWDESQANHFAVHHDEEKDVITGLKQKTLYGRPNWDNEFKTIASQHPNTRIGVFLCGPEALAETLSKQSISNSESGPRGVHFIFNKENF

For `C=C(COC)C(=O)CC[C@@H](OC(=O)c1ccccc1-c1ccccc1C(=O)O)c1ccc(OCCO)cc1`, the z-score in [1] was -0.172 (inactive); in assay [3], 10.8 (active); in assay [4], 0.971 (inactive); in assay [5], 0.489 (inactive); in assay [6], 0.381 (inactive); in assay [7], -0.528. Besides, the z-score in assay [8] is 0.849 (inactive); in assay [9], -0.245 (inactive); in [10], -1.32; in assay [11], -0.25; in [12], 1.27; in assay [13] it was -0.354. The z-score in assay [14] is -3.06; in assay [15], -0.414; in assay [16] it was -1.05; in assay [17], -0.144 (inactive); in [18] it was -0.163; in assay [19] it was 0.0435. Also, the z-score in [20] is -0.205 (inactive). In [2], this molecule gave a composite z-score of 0.712.
For the molecule `O=C(N1CCOCC1)[C@@]1(Cc2ccccc2)COC(c2ccc(OCCCO)cc2)=N1`, the z-score was 2.51 (inactive) in assay [1]; 12 (active) in [3]; 0.653 (inactive) in assay [4]; 0.929 (inactive) in [5]; -0.269 (inactive) in [6]; 1.66 in [7]. The z-score was -2.33 (inactive) in assay [8]; 0.642 (inactive) in assay [9]; -1.51 in assay [10]; -0.114 in assay [11]; 0.893 in assay [12]; -0.985 in [13]. The z-score is -1.6 in [14]; -0.907 in assay [15]; -1.12 in assay [16]; 0.0409 (inactive) in assay [17]; -0.856 in [18]; -0.095 in [19]. The z-score in assay [20] was 0.628 (inactive). The molecule further registered a composite z-score in [2] of -0.132.
Consider `COCCOC(=O)N1C(=O)[C@@]2(c3cc(C#CCCO)ccc31)[C@H](c1ccc(OCCO)cc1)N1[C@H](c3ccccc3)[C@H](c3ccccc3)OC(=O)[C@H]1[C@@H]2C(=O)N1CCCCCCC1`, for which the z-score in assay [1] is -0.453 (inactive); in assay [3], 1.96 (inactive); in assay [4] it was 0.877 (inactive); in assay [5], -0.564 (inactive); in assay [6] it was 0.115 (inactive); in assay [7] it was -0.23. Also, the z-score in assay [8] is 1.5 (inactive); in assay [9] it was 1.02 (inactive); in [10], 1.86; in assay [11], 0.139; in assay [12], 0.005; in assay [13], -0.584. The z-score is -0.993 in assay [14]; -1.03 in assay [15]; -0.437 in [16]; -2.09 (inactive) in [17]; 0.309 in [18]; -0.958 in assay [19]. Moreover, the z-score in assay [20] was -0.232 (inactive). For the same molecule, the composite z-score in [2] is 2.13.
Take `CC(C)N1C(=O)c2ccccc2[C@@H](C(=O)NCC(F)(F)F)[C@@H]1c1ccc(CO)cc1`: the z-score in assay [1] was -0.234 (inactive); in assay [3] it was 2.15 (inactive); in assay [4], 0.336 (inactive); in [5] it was 0.181 (inactive); in assay [6], -0.0376 (inactive); in assay [7], -0.165. Also, the z-score in assay [8] is 0.74 (inactive); in assay [9], 0.912 (inactive); in [10] it was -1.21; in assay [11], 0.346; in [12], -1.81; in [13], 0.569. Besides, the z-score in assay [14] was 0.238; in assay [15], 0.371; in [16] it was -0.0214; in [17] it was -0.516 (inactive); in [18], -0.00189; in [19] it was 0.0428. In addition, the z-score in assay [20] is -0.0442 (inactive). The composite z-score in [2] came to 0.0376.
